# Measurements published in PubChem BioAssay AID1159580 (chemical genetic matrix, 2015).
# Where “and” joins values, the source holds several entries; their conditions need not be identical. Equal values may be shown once. About 2,000 (36%) of roughly 5,500 compounds were called active. About 18% were inconclusive and are not listed. Some of the results follow. Unmarked numbers belong to inactive results. No stated cut-off is given here; in the data, active means normalized growth mostly below about 0.91 (no sharp cut-off); inconclusive means no clear call, values can overlap the other calls; inactive means mostly above about 0.92.
# Test: chemical genetic growth profiling, strain panel (AID 1159580);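 further: tested at 20 µM; growth read once vehicle control cultures reached saturation at 30 °C; 1 = growth at the plate median or of vehicle wells; lower values mean less growth of the strain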
# Conditions: S. cerevisiae deletion strains, growth OD
compound,measurement,setting,value
COc1cc2c(cc1OC)[C@@H]1C(=O)c3ccc4c(c3O[C@@H]1CO2)CC(C(C)C)O4 (some centres not stated),normalized growth,"locus YAL021C, strain ccr4, active compounds read low",0.989
same,normalized growth,"locus YAL026C, strain drs2, active compounds read low",0.969
same,normalized growth,"locus YAL030W, strain snc1, active compounds read low",0.998
same,normalized growth,"locus YBL061C, strain skt5, active compounds read low",1
same,normalized growth,"locus YBR009C, strain hhf1, active compounds read low",0.938
same,normalized growth,"locus YBR021W, strain FUR4, active compounds read low",0.993
same,normalized growth,"locus YBR023C, strain chs3, active compounds read low",0.981
same,normalized growth,"locus YBR171W, strain sec66, active compounds read low",0.974
same,normalized growth,"locus YBR229C, strain ROT2, active compounds read low",0.994
same,normalized growth,"locus YBR231C, strain swc5, active compounds read low",0.932
same,normalized growth,"locus YBR279W, strain paf1, active compounds read low",0.982
same,normalized growth,"locus YCL011C, strain gbp2, active compounds read low",0.991
same,normalized growth,"locus YCL016C, strain dcc1, active compounds read low",0.984
same,normalized growth,"locus YCL029C, strain bik1, active compounds read low",1.02
same,normalized growth,"locus YCL061C, strain MRC1, active compounds read low",0.96
same,normalized growth,"locus YCL069W, strain vba3, active compounds read low",0.99
same,normalized growth,"locus YCR088W, strain abp1, active compounds read low",0.99
same,normalized growth,"locus YDL005C, strain med2, active compounds read low",0.978
same,normalized growth,"locus YDL035C, strain GPR1, active compounds read low",0.972
same,normalized growth,"locus YDL040C, strain nat1, active compounds read low",0.985
same,normalized growth,"locus YDL074C, strain BRE1, active compounds read low",0.952
same,normalized growth,"locus YDL101C, strain DUN1, active compounds read low",0.982
same,normalized growth,"locus YDL185W, strain tfp1, active compounds read low",1.01
same,normalized growth,"locus YDL192W, strain arf1, active compounds read low",1.01
same,normalized growth,"locus YDR001C, strain nth1, active compounds read low",0.987
same,normalized growth,"locus YDR069C, strain doa4, active compounds read low",1
same,normalized growth,"locus YDR101C, strain arx1, active compounds read low",0.998
same,normalized growth,"locus YDR137W, strain rgp1, active compounds read low",0.89
same,normalized growth,"locus YDR150W, strain NUM1, active compounds read low",1.01
same,normalized growth,"locus YDR159W, strain sac3, active compounds read low",0.957
same,normalized growth,"locus YDR162C, strain NBP2, active compounds read low",0.941
same,normalized growth,"locus YDR195W, strain ref2",0.982
same,normalized growth,"locus YDR297W, strain sur2, active compounds read low",0.972
same,normalized growth,"locus YDR318W, strain mcm21, active compounds read low",1
same,normalized growth,"locus YDR334W, strain swr1, active compounds read low",0.99
same,normalized growth,"locus YDR335W, strain msn5, active compounds read low",1.01
same,normalized growth,"locus YDR388W, active compounds read low",1.01
same,normalized growth,"locus YDR392W, strain spt3, active compounds read low",0.707 (active)
same,normalized growth,"locus YDR502C, strain sam2, active compounds read low",0.998
same,normalized growth,"locus YEL003W, strain gim4, active compounds read low",0.959
same,normalized growth,"locus YEL037C, strain rad23, active compounds read low",0.999
same,normalized growth,"locus YEL061C, strain CIN8 (second series), active compounds read low",0.99
same,normalized growth,"locus YEL061C, strain CIN8, active compounds read low",1
same,normalized growth,"locus YER015W, strain faa2, active compounds read low",0.965
same,normalized growth,"locus YER016W, strain bim1, active compounds read low",0.984
same,normalized growth,"locus YER110C, active compounds read low",1.01
same,normalized growth,"locus YER111C, strain swi4, active compounds read low",1.01
same,normalized growth,"locus YER155C, strain BEM2 (second series), active compounds read low",0.931
same,normalized growth,"locus YER155C, strain BEM2, active compounds read low",1
same,normalized growth,"locus YER167W, strain BCK2, active compounds read low",1
same,normalized growth,"locus YFR010W, strain ubp6, active compounds read low",0.98
same,normalized growth,"locus YGL078C, strain dbp3, active compounds read low",1.01
same,normalized growth,"locus YGL086W, strain mad1, active compounds read low",0.985
same,normalized growth,"locus YGL167C, strain pmr1, active compounds read low",0.987
same,normalized growth,"locus YGL173C, strain kem1, active compounds read low",0.977
same,normalized growth,"locus YGL227W, strain vid30, active compounds read low",0.975
same,normalized growth,"locus YGL240W, strain doc1, active compounds read low",0.956
same,normalized growth,"locus YGL248W, strain PDE1, active compounds read low",0.979
same,normalized growth,"locus YGL253W, strain hxk2, active compounds read low",0.96
same,normalized growth,"locus YGR135W, strain pre9, active compounds read low",1.02
same,normalized growth,"locus YGR252W, strain gcn5, active compounds read low",0.895
same,normalized growth,"locus YHR013C, strain ard1, active compounds read low",0.998
same,normalized growth,"locus YHR027C, strain rpn1, active compounds read low",0.993
same,normalized growth,"locus YHR030C, strain SLT2, active compounds read low",1.01 and 1.04
same,normalized growth,"locus YHR079C, strain IRE1 (second series), active compounds read low",1.01
same,normalized growth,"locus YHR079C, strain IRE1, active compounds read low",1.07
same,normalized growth,"locus YHR094C, strain hxt1, active compounds read low",1.01
same,normalized growth,"locus YHR129C, strain ARP1, active compounds read low",0.998
same,normalized growth,"locus YHR142W, strain chs7, active compounds read low",0.986
same,normalized growth,"locus YHR200W, strain rpn10, active compounds read low",1.02
same,normalized growth,"locus YIL066C, strain RNR3, active compounds read low",0.945
same,normalized growth,"locus YIL073C, strain SPO22, active compounds read low",1.03
same,normalized growth,"locus YIL125W, strain kgd1, active compounds read low",0.989
same,normalized growth,"locus YIR030C, strain dcg1, active compounds read low",1
same,normalized growth,"locus YJL092W, strain hpr5, active compounds read low",0.994
same,normalized growth,"locus YJL095W, strain BCK1 (second series), active compounds read low",0.98
same,normalized growth,"locus YJL095W, strain BCK1, active compounds read low",0.944 and 1.04
same,normalized growth,"locus YJL115W, strain asf1, active compounds read low",0.987
same,normalized growth,"locus YJL129C, strain trk1, active compounds read low",0.92
same,normalized growth,"locus YJL134W, strain LCB3, active compounds read low",1.01
same,normalized growth,"locus YJL154C, strain vps35, active compounds read low",0.993
same,normalized growth,"locus YJL164C, strain tpk1, active compounds read low",0.981
same,normalized growth,"locus YJL166W, strain qcr8, active compounds read low",0.934
same,normalized growth,"locus YJL168C, strain set2, active compounds read low",1.01
same,normalized growth,"locus YJL187C, strain SWE1 (second series), active compounds read low",0.981
same,normalized growth,"locus YJR043C, strain POL32, active compounds read low",0.976
same,normalized growth,"locus YJR066W, strain TOR1, active compounds read low",0.987
